# Assay results published in PubChem BioAssay (NCATS).
# Values joined by “and” are separate entries in the source; they are usually repeats but may differ in a detail not shown here. Equal values may be shown once. Inconclusive results are not listed. A call without a number means that no potency is given here. Active and inactive are the calls of the source. Calls follow the shape of the dose curve; as a rule, active = well fitted cell-killing curve with a large enough effect; inconclusive = small, poorly fitted or top-dose-only effect, or effect the other way; inactive = flat fitted curve, though single readings scatter.
# Test: qHTS assay for cell viability of the p53RE-bla HCT-116 cell line (AID 743292); also: nearly all actives have a fitted effect of over 55% in size
# Conditions: p53RE-bla HCT-116 viability, ATP luminescence, 16 h; series mostly up to 95 µM
# In short: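 Luminescent ATP quantitation (CellTiter-Glo) served as the viability read-out; reagent was added after 16 h compound exposure at 37 C and read after 30 min at room temperature. Cells: p53RE-bla HCT-116, 4,000 per well.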
# Potency is read from the fitted curve at half-maximal effect.
row,Compound,Potency
1,ClC1C(Cl)C(Cl)C(Cl)C(Cl)C1Cl (stereo not drawn),inactive
2,CCCCCCCCOC(=O)c1ccccc1C(=O)OCCCCCCCC,inactive
3,CCOP(=O)(OCC)O/C(=C/Cl)c1ccc(Cl)cc1Cl,inactive
4,[O]=[Cr](=[O])([OH])[O][Cr](=[O])(=[O])[OH],31.6 µM (active) and 25.1 µM (active) and 22.4 µM (active)
5,COc1ccc2c(c1OC)C(=O)OC2C1c2cc3c(cc2CCN1C)OCO3 (stereo not drawn),inactive
6,O=c1[nH]c(=O)n(Cl)c(=O)n1Cl,inactive
7,ClC(Cl)(Cl)Cl,inactive
8,C[C@]12CCC(=O)C[C@@H]1CC[C@@H]1[C@@H]2CC[C@]2(C)[C@@H](O)CC[C@@H]12,inactive
9,O=[N+]([O-])c1ccc(F)c([N+](=O)[O-])c1,inactive
10,C#CCN1CC(=O)N(COC(=O)C2C(C=C(C)C)C2(C)C)C1=O (stereo not drawn),inactive
11,O=C/C=C/c1ccccc1,inactive
12,CC(C)CCON=O,inactive
13,C[C@H]1CCC[C@H](O)CCCCCc2cc(O)cc(O)c2C(=O)O1,inactive
14,O=C1C[C@@H]2OCC=C3CN4CC[C@]56c7ccccc7N1[C@H]5[C@H]2[C@H]3C[C@H]46,inactive
15,O=C1C2CC=CCC2C(=O)N1SC(Cl)(Cl)Cl (stereo not drawn),inactive
16,O=C1CCO1,inactive
17,CC(C)(C)c1cc(O)ccc1O,inactive
18,Oc1cc(Cl)c(Cl)cc1Cl,inactive
19,COC1=CC(=O)O[C@@H](/C=C/c2ccccc2)C1,inactive
20,O=[N+]([O-])C(Br)(CO)CO,inactive
21,O=Cc1ccco1,inactive
22,Clc1ccccc1Cl,inactive
23,ClC=C(Cl)Cl,inactive
